Structures are written as SMILES. Where “and” joins values, the source holds several entries; their conditions need not be identical. Identical values can stand only once. Values without a mark were called inactive. Records with an inconclusive call do not appear. Entries that show only a call come without a potency. Calls of active or inactive are those of the source. Unless noted, the call rests on the fitted dose curve.

Drawing on PubChem BioAssay (NCATS), this text covers Potency, outcome and activation for 28 compounds.

The nature of test [1]: Cell Viability - Jurkat (AID 426;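 active means dose-dependent loss of cell ATP signal giving a full or clear fitted curve, ranked by lower potency value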;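 further: potency means the concentration at half of the fitted maximal effect; cells exposed to compound for 40 hours at 37 °C before ATP read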). The conditions noted are these: qHTS. Summed up: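 Seed 5000 Jurkat E6-1 cells/well; add compound; incubate 40 hr at 37 °C; add CellTiter-Glo; wait 20 min at room temperature; read luminescence. Fit concentration-response with Hill equation for AC50.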
Background: Quantitative high-throughput screening tests each substance at several concentrations.

Test [2] has as its target Bile acid receptor (Homo sapiens) (UniProt Q96RI1). The test is described as follows: qHTS assay for small molecule antagonists of farnesoid X receptor signaling (AID 588526). The conditions noted are these: HEK293T FXR-UAS-bla, beta-lactamase ratio, antagonist mode; series mostly up to 76.7 µM. The gist of the method: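 Concentration-response titrations were fitted to the Hill equation for half-maximal inhibition and maximal response, with data normalised to 50 uM chenodeoxycholic acid and DMSO control wells. Cells: FXR-UAS-bla HEK293T, dialyzed FBS.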

Test [3] concerns the target Glucocorticoid receptor (Homo sapiens) (UniProt P04150). In words: qHTS assay for small molecule antagonists of glucocorticoid receptor signaling (AID 588533; active means well fitted inhibition curve with a large enough effect in the signal ratio, with a control signal flat, not every such curve was filed as active; the % refers to the signal ratio;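 further: cells stimulated with 2 nM dexamethasone as agonist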). The note with it: HeLa MMTV-bla, GRE beta-lactamase ratio, antagonist mode, 18 h; series mostly up to 76.8 µM. The gist of the method:
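Antagonist-mode qHTS: compound titrations added to GRE-bla HeLa cells, then dexamethasone 2 nM final; 18 h, 37 C. CCF4 FRET fluorescence normalized to dexamethasone and DMSO; IC50 from Hill fit.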

Test [4] can be described thus: qHTS assay to identify small molecules that stimulate interleukin-8 (IL-8) secretion (AID 651758; active means well fitted activation curve with a large enough effect in the signal ratio; the % refers to the signal ratio). The conditions noted are these: HTRF ratio (665/615); series mostly up to 92.2 µM. Summed up: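 THP-1, 2000 cells/well; cpd 16 h, 37 C; add cryptate + XL665 anti-IL-8 Abs; RT 1-3 h; TR-FRET read.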
For test [5], the target named is Cytochrome P450 3A4 (Homo sapiens) (UniProt P08684). The test is described as follows: qHTS Assay for Activators of Cytochrome P450 3A4 (AID 885; active means well fitted curve in the direction sought with a large enough effect; an effect the other way counts as inactive or inconclusive; further: nearly all actives have a fitted effect of over 65% in size). The conditions noted are these: recombinant CYP3A4, Luciferin-PPXE luminescence, 60 min; series mostly up to 57.1 µM. The gist of the method:
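Signal was normalized against complete inhibition by 57 uM ketoconazole. The reaction used 20nM CYP3A4 with 25uM Luciferin-PPXE, 10-min compound preincubation and a 60-min NADPH-supported step at RT.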

Test [6] addresses Androgen receptor (Homo sapiens) (UniProt P10275). In words: qHTS assay for small molecule agonists of androgen receptor signaling (AID 588515; active means well fitted curve in the direction sought with a large enough effect in the signal ratio, with a control signal flat; the % refers to the signal ratio). The note with it: AR-UAS-bla HEK293, beta-lactamase ratio, agonist 16 h; stronger effect = higher value. Summed up: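 EC50 and efficacy came from Hill fits of titrations (up to 92 uM) normalized to 30 nM R1881 as 100% and DMSO as 0%. Compound exposure was 16 h at 37 C on AR-UAS-bla HEK293 cells, with a 405/460/530 nm CCF4 fluorescence read.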

A short description of test [7]: Confirmation and Secondary Assay for Modulators of Hemoglobin Beta Chain Splicing at IVS2 654 locus (AID 910; active means well fitted curve in the direction sought with a large enough effect; an effect the other way counts as inactive or inconclusive;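 further: per-well total GFP intensity by laser scanning cytometry after 2-day treatment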). The note with it: HeLa EGFP-654 splicing reporter, GFP fluorescence, 48 h; series mostly up to 38.3 µM. The gist of the method:
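HeLa cells stably carrying EGFP interrupted by mutant beta-globin IVS2-654 intron (CMV-driven) were treated with compound for 2 days at 37C; corrected splicing was scored as total peak GFP intensity per well (488 nm excitation, 500-520 nm emission).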

The nature of test [8]: Confirmation and Secondary Assay for Modulators of Hemoglobin Beta Chain Splicing at IVS2 705 locus (AID 930; active means well fitted curve in the direction sought with a large enough effect; an effect the other way counts as inactive or inconclusive;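 further: HeLa cells stably expressing the EGFP-705 splicing reporter; GFP fluorescence per well restored by corrected splicing of the IVS2-705 intron in EGFP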). The note with it: HeLa EGFP-705 splicing reporter, GFP fluorescence, 48 h; series mostly up to 38.3 µM. The gist of the method:
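First, HeLa EGFP-705 cells are seeded at 500/well in Optimem with 2% FCS and left overnight. Next, compound or DMSO is added for 2 days. Finally wells are laser-scanned and total peak GFP intensity scored.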

In test [9] the target is Ubiquitin carboxyl-terminal hydrolase 1 (Homo sapiens) (UniProt O94782). The test is described as follows: Inhibitors of USP1/UAF1: Pilot qHTS (AID 504865; active means well fitted curve in the direction sought with a large enough effect; an effect the other way counts as inactive or inconclusive;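 further: rhodamine fluorescence freed from ubiquitin-rhodamine substrate followed over time; top concentration of the series differs between compounds; nearly all actives have a fitted effect of over 35% in size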). The conditions noted are these: purified USP1/UAF1, Ub-rhodamine cleavage fluorescence; series mostly up to 114 µM. Summed up: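 Deubiquitinase activity followed as kinetic rhodamine fluorescence release from 150 nM Ub-Rho. 1 nM USP1/UAF1 with compound, after 15 min room-temperature preincubation, in HEPES pH 7.8 buffer containing TCEP, EDTA, BSA and Tween-20.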
Chain of Ubiquitin carboxyl-terminal hydrolase 1 (Homo sapiens) (O94782 whole entry, looked up): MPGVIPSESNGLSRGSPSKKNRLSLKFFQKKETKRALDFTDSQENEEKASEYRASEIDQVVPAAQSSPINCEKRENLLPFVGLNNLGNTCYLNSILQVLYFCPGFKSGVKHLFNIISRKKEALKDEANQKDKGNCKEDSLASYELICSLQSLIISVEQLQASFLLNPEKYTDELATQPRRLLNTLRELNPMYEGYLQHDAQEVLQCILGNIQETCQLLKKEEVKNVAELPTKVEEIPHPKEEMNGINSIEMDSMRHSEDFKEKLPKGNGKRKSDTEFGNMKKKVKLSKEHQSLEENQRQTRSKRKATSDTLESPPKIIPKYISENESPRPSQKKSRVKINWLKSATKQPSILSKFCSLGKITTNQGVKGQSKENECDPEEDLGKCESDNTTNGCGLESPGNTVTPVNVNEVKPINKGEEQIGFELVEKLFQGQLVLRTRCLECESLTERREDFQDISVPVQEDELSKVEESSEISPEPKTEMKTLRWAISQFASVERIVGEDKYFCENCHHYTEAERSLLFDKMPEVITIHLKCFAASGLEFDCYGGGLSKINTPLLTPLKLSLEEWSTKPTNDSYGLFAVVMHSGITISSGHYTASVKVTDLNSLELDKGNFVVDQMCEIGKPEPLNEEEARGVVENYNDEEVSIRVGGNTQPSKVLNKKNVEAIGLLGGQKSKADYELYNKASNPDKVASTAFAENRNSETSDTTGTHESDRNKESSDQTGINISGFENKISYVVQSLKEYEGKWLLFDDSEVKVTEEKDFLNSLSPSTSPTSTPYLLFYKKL

The target in test [10] is Androgen receptor (Homo sapiens) (UniProt P10275). In words: qHTS assay for small molecule antagonists of androgen receptor signaling (AID 588516; active means well fitted curve in the direction sought with a large enough effect in the signal ratio, with a control signal flat, not every such curve was filed as active; the % refers to the signal ratio). The conditions noted are these: AR-UAS-bla HEK293, beta-lactamase ratio, antagonist mode, 16 h; series mostly up to 76.8 µM. The gist of the method: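 Antagonist mode: inhibition of R1881-stimulated (10 nM final) bla reporter in GeneBLAzer AR HEK 293 cells, 16 h at 37C, compounds titrated. IC50 and efficacy from Hill-equation fits of 405/460–530 nm FRET ratios.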
Chain of Androgen receptor (Homo sapiens) (P10275 whole entry, looked up): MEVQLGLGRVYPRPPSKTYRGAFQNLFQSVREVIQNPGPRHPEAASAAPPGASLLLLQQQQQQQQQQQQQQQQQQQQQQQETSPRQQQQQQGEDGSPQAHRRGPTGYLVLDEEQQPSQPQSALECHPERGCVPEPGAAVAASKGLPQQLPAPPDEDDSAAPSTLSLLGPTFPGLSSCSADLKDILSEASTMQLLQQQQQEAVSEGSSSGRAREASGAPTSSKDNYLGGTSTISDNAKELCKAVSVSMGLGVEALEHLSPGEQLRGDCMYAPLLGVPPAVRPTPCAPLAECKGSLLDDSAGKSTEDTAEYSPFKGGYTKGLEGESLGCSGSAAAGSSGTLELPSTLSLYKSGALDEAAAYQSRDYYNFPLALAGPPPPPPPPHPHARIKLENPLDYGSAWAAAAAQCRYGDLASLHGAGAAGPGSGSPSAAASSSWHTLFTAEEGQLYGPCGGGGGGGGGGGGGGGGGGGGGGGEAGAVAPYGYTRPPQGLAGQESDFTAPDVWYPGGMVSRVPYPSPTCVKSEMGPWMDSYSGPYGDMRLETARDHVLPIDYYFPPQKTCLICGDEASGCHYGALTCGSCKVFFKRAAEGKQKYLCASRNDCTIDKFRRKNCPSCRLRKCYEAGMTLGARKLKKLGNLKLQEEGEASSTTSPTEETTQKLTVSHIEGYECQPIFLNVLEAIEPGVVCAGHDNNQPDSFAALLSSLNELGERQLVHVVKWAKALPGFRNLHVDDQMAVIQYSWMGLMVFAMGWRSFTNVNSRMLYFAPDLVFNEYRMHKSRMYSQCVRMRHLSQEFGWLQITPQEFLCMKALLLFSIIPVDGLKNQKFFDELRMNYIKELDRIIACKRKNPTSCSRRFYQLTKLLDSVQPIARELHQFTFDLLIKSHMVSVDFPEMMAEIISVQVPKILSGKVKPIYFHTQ

Chain of Bile acid receptor (Homo sapiens) (Q96RI1 whole entry, looked up): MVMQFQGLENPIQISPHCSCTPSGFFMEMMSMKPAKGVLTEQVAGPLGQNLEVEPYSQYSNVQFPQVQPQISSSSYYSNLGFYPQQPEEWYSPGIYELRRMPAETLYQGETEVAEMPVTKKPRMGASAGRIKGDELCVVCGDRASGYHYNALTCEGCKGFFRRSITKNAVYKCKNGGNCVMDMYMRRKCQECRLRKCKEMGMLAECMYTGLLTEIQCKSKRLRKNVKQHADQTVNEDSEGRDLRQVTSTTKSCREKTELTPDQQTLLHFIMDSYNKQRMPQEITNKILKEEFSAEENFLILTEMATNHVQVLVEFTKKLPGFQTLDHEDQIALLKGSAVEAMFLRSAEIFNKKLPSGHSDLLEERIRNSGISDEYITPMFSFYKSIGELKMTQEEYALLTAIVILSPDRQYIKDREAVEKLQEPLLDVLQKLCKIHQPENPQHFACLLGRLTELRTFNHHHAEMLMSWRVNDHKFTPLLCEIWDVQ
Chain of Glucocorticoid receptor (Homo sapiens) (P04150 whole entry, looked up): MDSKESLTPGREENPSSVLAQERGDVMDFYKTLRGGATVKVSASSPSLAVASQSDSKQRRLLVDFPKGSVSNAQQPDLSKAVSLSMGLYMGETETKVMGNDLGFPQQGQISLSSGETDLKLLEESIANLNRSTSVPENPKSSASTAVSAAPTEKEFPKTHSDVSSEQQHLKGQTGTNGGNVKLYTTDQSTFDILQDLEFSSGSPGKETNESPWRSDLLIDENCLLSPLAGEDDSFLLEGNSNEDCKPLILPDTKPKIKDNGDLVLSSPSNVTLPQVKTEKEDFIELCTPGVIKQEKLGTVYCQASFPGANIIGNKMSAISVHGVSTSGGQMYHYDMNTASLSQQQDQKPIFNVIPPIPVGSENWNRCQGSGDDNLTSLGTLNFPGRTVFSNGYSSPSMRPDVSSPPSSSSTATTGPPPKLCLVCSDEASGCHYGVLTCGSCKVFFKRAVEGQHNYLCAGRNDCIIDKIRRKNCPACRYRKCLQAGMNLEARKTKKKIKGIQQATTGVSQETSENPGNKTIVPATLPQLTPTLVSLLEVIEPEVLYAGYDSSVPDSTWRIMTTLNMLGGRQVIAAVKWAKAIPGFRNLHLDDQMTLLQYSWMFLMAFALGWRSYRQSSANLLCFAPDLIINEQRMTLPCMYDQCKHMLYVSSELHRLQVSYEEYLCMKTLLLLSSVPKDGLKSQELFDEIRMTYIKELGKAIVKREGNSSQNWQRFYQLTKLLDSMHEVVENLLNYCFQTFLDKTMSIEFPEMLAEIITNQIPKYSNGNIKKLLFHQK
Chain of Cytochrome P450 3A4 (Homo sapiens) (P08684 whole entry, looked up): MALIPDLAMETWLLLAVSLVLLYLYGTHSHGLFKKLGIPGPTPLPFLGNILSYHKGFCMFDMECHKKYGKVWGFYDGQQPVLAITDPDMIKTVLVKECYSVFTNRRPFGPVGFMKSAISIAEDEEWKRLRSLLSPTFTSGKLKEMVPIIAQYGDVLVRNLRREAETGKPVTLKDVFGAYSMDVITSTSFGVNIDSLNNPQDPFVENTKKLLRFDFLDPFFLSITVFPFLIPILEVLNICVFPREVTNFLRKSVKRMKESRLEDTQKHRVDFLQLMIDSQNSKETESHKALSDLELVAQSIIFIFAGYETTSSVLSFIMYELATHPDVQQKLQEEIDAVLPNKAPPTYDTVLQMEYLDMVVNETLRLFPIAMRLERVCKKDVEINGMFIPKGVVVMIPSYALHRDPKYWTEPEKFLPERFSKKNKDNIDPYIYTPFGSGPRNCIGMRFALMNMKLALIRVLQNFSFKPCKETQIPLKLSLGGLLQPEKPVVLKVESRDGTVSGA

With `O=C(O)c1cc(Cl)ccc1Cl`, in test [1], the Potency was over 92 µM. For the same compound, the outcome in [2] and in test [3] was inactive.
In the case of `Cc1ccc([N+](=O)[O-])cc1`, the outcome in test [3] was inactive. Besides, the Potency result in test [4] was “inactive”.
For `Cc1cc(-c2cc(C)c(N)c(C)c2)cc(C)c1N`, the Potency entry in [5] was “inactive”.
Consider `Nc1ccc(Cc2ccc(N)cc2)cc1`, for which the result in test [2] and in test [3] was inactive.
Take `CCN(N=O)C(N)=O`: the outcome in test [2] was inactive.
Turning to `Cc1cc(Cl)ccc1O`, the result in test [2] was inactive. In addition, the Potency entry in test [4] was “inactive”.
As for `ClC(Cl)C(Cl)Cl`, the result in test [2] and in [3] was inactive.
`C/C=C/CC#N`: the result in test [2] was inactive. Further, the Potency result in test [4] was “inactive”.
In the case of `Nc1ccccc1-c1ccccc1`, the result in test [3] was inactive.
Consider `O=C(Cc1ccccc1)OCc1ccccc1`, for which the outcome in test [2] was inactive. The Potency entry in test [4] was “inactive”.
On to `COC(=O)Nc1nc2ccccc2[nH]1`, for which the activation in test [6] is 10.4% and 9.09%.
Take `C=CCO`: the result in [3] was inactive.
For `ClCCCCl`, the result in test [2] was inactive.
On to `Nc1cc(Cl)ccc1O`, for which the outcome in test [3] was inactive.
For the compound `Oc1cccc(Cl)c1`, in test [3], the result was inactive.
Turning to `O=[N+]([O-])c1ccc(O)c([N+](=O)[O-])c1`, the result in test [7], in [8] and in test [10] was inactive. The Potency result in [9] and in test [4] was “inactive” throughout.
As for `Cc1cc(N=Nc2ccccc2C)ccc1N`, in [6], the activation was -4.45%. The outcome in test [10] and in test [2] was inactive. The Potency entry in test [4] is “inactive”.
For the compound `C(CCOCC1CO1)COCC1CO1` (stereo not given), the result in test [2] was inactive.
For the compound `Cc1cccc(N)c1C`, the result in test [2] was inactive.
On to `CC(C)(COCC1CO1)COCC1CO1` (stereo not given), for which the result in [2] and in test [3] was inactive. Besides, the Potency entry in test [4] was “inactive”.
With `CC[N+](=O)[O-]`, the outcome in [3] was inactive.
With `Nc1ccc(Cc2ccc(N)c(Cl)c2)cc1Cl`, the Potency entry in test [5] was “inactive”.
Consider `Cc1ccc(OP(=O)(Oc2ccc(C)cc2)Oc2ccc(C)cc2)cc1`, for which the Potency result in test [5] is “inactive”.
Still for that read-out and setting: with `Cc1cc(-c2ccc(N)c(C)c2)ccc1N` the entry was “inactive”.
As for `CN(C)c1ccc(N(C)C)cc1`, the result in [2] was inactive.
On the same count and under the same terms, with `O=[N+]([O-])c1cc(Cl)c(Cl)c(Cl)c1` the entry was “inactive”; with `c1ccoc1`, “inactive”.
Regarding `CN(C)C(=O)Nc1cccc(C(F)(F)F)c1`, the Potency result in test [4] was “inactive”.
